Measurements from paper PMC7826789 (International Journal of Molecular Sciences, 2021).

What was measured:
[1] = tested on: EGFR
[2] = tested on: ERBB2
[3] = tested on: ERBB4
[4] = tested on: EPHA6
[5] = tested on: EPHB4
[6] = tested on: EPHA2
[7] = tested on: EIF2AK3
[8] = tested on: EPHB6
[9] = tested on: ERBB3
[10] = tested on: ERK3

Compound: Cl.O=C(O[C@H]1CN[C@H](C#Cc2cc3ncnc(Nc4ccc5c(cnn5Cc5ccccc5)c4)c3s2)C1)N1CCOCC1 [GSK200398A]
- Kinases covered [1]: EGFR
- Kinases covered [2]: ERBB2
- Kinases covered [3]: ERBB4

Compound: CN(C)c1cc2c(Nc3ccc4c(cnn4Cc4ccccc4)c3)ncnc2cn1 [GW282974X]
- Kinases covered [2]: ERBB2
- Kinases covered [3]: ERBB4

Compound: Cl.O=S1CCN(Cc2ccc(-c3ccc4ncnc(Nc5ccc(OCc6ccccc6)c(F)c5)c4c3)o2)CC1 [GW576924A]
- Kinases covered [1]: EGFR
- Kinases covered [2]: ERBB2

Compound: COc1cc2ncnc(Nc3cccc(Cl)c3F)c2cc1O[C@H]1CC[C@@]2(CC1)NCCNC2=O [BI00113608]
- Kinases covered [1]: EGFR
- Kinases covered [4]: EPHA6
- Kinases covered [5]: EPHB4
- Kinases covered [2]: ERBB2

Compound: Cl.c1ccc(Cc2nc3ccc(Nc4ncnc5ccccc45)cc3[nH]2)cc1 [GR269666A]
- Kinases covered [3]: ERBB4

Compound: COc1cc2ncnc(Nc3cccc(Cl)c3F)c2cc1O[C@H]1CC[C@H]([C@@H]2NCCNC2=O)CC1 [BI00133844]
- Kinases covered [1]: EGFR
- Kinases covered [4]: EPHA6
- Kinases covered [5]: EPHB4
- Kinases covered [2]: ERBB2
- Kinases covered [3]: ERBB4

Compound: COc1cc2ncnc(Nc3ccc4c(cnn4Cc4ccccc4)c3)c2cc1OC.Cl [GW282449A]
- Kinases covered [3]: ERBB4

Compound: COC(=O)Nc1nc2ccc(Oc3ccc(NC(=O)Nc4cc(C(F)(F)F)ccc4F)cc3)cc2s1.Cl [GW693917A]
- Kinases covered [6]: EPHA2

Compound: COc1cc2ncnc(Nc3ccc(F)c(Cl)c3)c2cc1O[C@H]1CC[C@H](N)CC1 [BIBW3133BS]
- Kinases covered [1]: EGFR
- Kinases covered [2]: ERBB2

Compound: Cn1cc(-c2ccc3c(c2)CCN3C(=O)Cc2cccc(C(F)(F)F)c2)c2c(N)ncnc21 [GSK2606414]
- Kinases covered [7]: EIF2AK3

Compound: C#Cc1cccc(Nc2ncnc3cc(OC)c(OC4CCN(C)CC4)cc23)c1 [BI00007366]
- Kinases covered [1]: EGFR
- Kinases covered [2]: ERBB2

Compound: Cn1ccc(-c2cccc(Nc3ccnc4cc(-c5nccs5)ccc34)c2)n1 [GW525701]
- Kinases covered [8]: EPHB6

Compound: Cc1cccc(CC(=O)N2CCc3c2ccc(-c2cn(C)c4ncnc(N)c24)c3F)n1 [GSK2656157]
- Kinases covered [7]: EIF2AK3

Compound: Fc1cccc(COc2ccc(Nc3ncncc3C#Cc3ccccc3)cc2Cl)c1 [GW651576X]
- Kinases covered [1]: EGFR

Compound: COC(=O)C(NC(=O)NC1CCN(c2ccnc(Nc3ccc(F)cc3)n2)C1)c1ccccc1 (stereo not drawn) [GSK1379712]
- Kinases covered [8]: EPHB6

Compound: C=CC(=O)Nc1cc(-c2nn(C3CCC(N4CCN(C(C)=O)CC4)CC3)c3ncnc(N)c23)ccc1Oc1ccccc1 (stereo not drawn) [TX-85-1]
- Kinases covered [9]: ERBB3

Compound: Cc1cc(NC(=O)c2cccc(NC(=O)/C=C/CN(C)C)c2)ccc1Nc1nccc(-c2cccnc2)n1 [JNK-IN-7]
- Kinases covered [10]: ERK3

Compound: O=C(Nc1cccc(-c2nn3ncccc3c2-c2ccnc(Nc3cccnc3)n2)c1)c1c(F)cccc1F [GSK312879]
- Kinases covered [1]: EGFR
- Kinases covered [2]: ERBB2
- Kinases covered [3]: ERBB4
